From PubChem BioAssay (NCI)
About 83,000 compounds went through this panel and 20% of them were active in at least one assay; those are over-represented in the sample as a whole.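 96-well plates, one dose, 48 hours. Percent growth reported; active if below 10.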 The source made the active and inactive calls. *1 amine or outer side, *2 acyl side, *3 side chain or, on linkers, in order; H or OH if unused. Where a SMILES comes first, the peptide text is derived from it. [ ]: non-standard residue; d: D form. The star is where a group is joined. X5 = CCC(=O)CC1CC(C)CC(C(=O)[*:2])N1[*:1]; X4 = CCCCCCCCC(C)C(=O)*; Aib = CC(C)(N)C(=O)O; X6 = CC(CN(C)CCO)N*

Legend:
Test in all cases: NCI-60 one-dose screen, 48 h (100 = growth as untreated, 0 = no growth, -100 = all killed)
[1] = tested on: DU-145 prostate; conditions: 10 µM unless noted
[2] = tested on: K-562 leukemia; conditions: 10 µM unless noted
[3] = tested on: MALME-3M melanoma; conditions: 10 µM unless noted
[4] = tested on: MDA-MB-231 breast; conditions: 10 µM unless noted
[5] = tested on: RXF 393 renal; conditions: 10 µM unless noted
[6] = tested on: SF-268 CNS; conditions: 10 µM unless noted
[7] = tested on: SF-295 CNS; conditions: 10 µM unless noted
[8] = tested on: SF-539 CNS; conditions: 10 µM unless noted
[9] = tested on: UACC-257 melanoma; conditions: 10 µM unless noted
[10] = tested on: HCT-15 colon; conditions: 10 µM unless noted
[11] = tested on: HT29 colon; conditions: 10 µM unless noted
[12] = tested on: SNB-75 CNS; conditions: 10 µM unless noted
[13] = tested on: SNB-19 CNS; conditions: 10 µM unless noted
[14] = tested on: U251 CNS; conditions: 10 µM unless noted
[15] = tested on: PC-3 prostate; conditions: 10 µM unless noted
[16] = tested on: SK-MEL-5 melanoma; conditions: 10 µM unless noted
[17] = tested on: UACC-62 melanoma; conditions: 10 µM unless noted
[18] = tested on: LOX IMVI melanoma; conditions: 10 µM
[19] = tested on: M14 melanoma; conditions: 10 µM unless noted
[20] = tested on: SK-MEL-28 melanoma; conditions: 10 µM unless noted

Measured: growth

Cc1ccc(/C=C2\CNC/C(=C\c3ccc(C)cc3)C2=O)cc1
active: [1] -87.5% | [2] -28.5% | [4] -15.9% | [5] -57.4% | [6] -8.61% | [7] -5.11% | [8] -64.5% | [9] -21.1% | [10] -33.8% | [11] -35.8% | [13] -52.6% | [14] -63.4% | [15] 6.55% | [16] -96.7% | [17] -89% | [18] -69.2%
inactive: [3] 29.4% | [12] 29%

O=C(C[P+](c1ccccc1)(c1ccccc1)c1ccccc1)c1ccccc1
inactive: [1] 102% | [2] 84% | [3] 110% | [4] 84.5% | [5] 107% | [6] 94.6% | [7] 87.4% | [8] 104% | [9] 101% | [19] 106% | [11] 87.4% | [12] 83.6% | [13] 94.4% | [15] 74.7% | [16] 104% | [17] 79.5% | [18] 70.6% | [20] 109%

Cc1cc(=O)oc2cc(O)cc(O)c12
inactive: [1] 103% | [2] 102% | [3] 90% | [4] 89.8% | [5] 114% | [6] 97.7% | [7] 103% | [8] 92.4% | [19] 102% | [10] 108% | [11] 107% | [12] 98.2% | [13] 104% | [14] 107% | [15] 100% | [16] 99.5% | [17] 102% | [18] 97.9% | [20] 101%

CCCCC(C=O)(C=C=C(C)C)CC (configuration not stated)
inactive: [1] 113% | [2] 111% | [3] 97.7% | [4] 114% | [5] 106% | [6] 102% | [7] 95% | [8] 98% | [9] 98.1% | [19] 102% | [11] 109% | [12] 87.3% | [13] 102% | [14] 96.8% | [15] 92.6% | [16] 104% | [17] 95.8% | [18] 96.8% | [20] 101%

Cc1cc2cccnc2c2ncccc12
inactive: [1] 20.7% | [2] 14.3% | [3] 49.3% | [4] 44.2% | [5] 13.3% | [6] 15.9% | [7] 28.5% | [8] 13% | [10] 37% | [11] 19.7% | [13] 34.1% | [14] 17.2% | [15] 47.3% | [18] 14.8% | [20] 32.2%
active: [9] -1.02% | [12] 2.75% | [16] 3.03% | [17] 0.859%

COc1ccc2nc3cc([N+](=O)[O-])ccc3c(NNc3ccccc3)c2c1
inactive: [1] 89.6% | [2] 90.5% | [3] 90.9% | [4] 66.5% | [5] 46.9% | [6] 56.8% | [7] 56% | [8] 22.6% | [9] 101% | [10] 69.4% | [11] 94% | [12] 23.5% | [14] 29.1% | [16] 88.5% | [17] 74.6% | [18] 84.2% | [20] 97.1%

COC1CC(C)C(OC)c2cc(O)cc(c2O)NC(=O)/C(C)=C/C=C\C(C)C(OC(N)=O)/C(C)=C\C(C)C1OC (configuration not stated)
inactive: [3] 32.1% | [4] 32.4% | [6] 63.1% | [9] 14.4% | [12] 47.8% | [13] 37.8% | [14] 43.9% | [15] 25.2%
active: [1] -29.7% | [2] -58.6% | [5] -20.5% | [7] -15.9% | [8] 6.34% | [10] 5.82% | [11] 5.88% | [16] -10.9% | [17] -27.6% | [18] 5.8%

Cc1ccc2c(c1)sc(-c1ccc(N(C)C)cc1)[n+]2C
inactive: [1] 20.4% | [5] 39.7% | [6] 18.5% | [8] 12.5% | [10] 68.7% | [12] 14.2% | [13] 16.1% | [20] 30.8%
active: [2] -21.7% | [3] 0.435% | [4] 2.82% | [7] -5.75% | [9] 4.53% | [11] 4.16% | [14] -2.09% | [16] -76.6% | [17] 8.89% | [18] 1.78%

OC(c1cc(-c2ccc(Cl)cc2)nc2c(Cl)cccc12)C1CCCCN1 (configuration not stated)
active: [1] -96.3% | [2] -30.9% | [3] -50.2% | [4] -71.1% | [5] -98.1% | [6] -65.7% | [7] -80.8% | [8] -72.4% | [9] -77% | [10] -58.1% | [11] -86.3% | [12] -81.2% | [13] -69.9% | [14] -89% | [15] -94.4% | [16] -0.885% | [17] -75.9% | [18] -76.6% | [20] -94.6%

CCN(CC)CC(O)c1cc(-c2ccc(Cl)cc2)nc2cc(Cl)ccc12 (configuration not stated)
active: [2] -27.2% | [4] -3.65% | [9] -59.8% | [11] -50.1% | [14] 8.59% | [16] -95.6% | [17] -56.6% | [20] -56.6%
inactive: [1] 17.9% | [3] 43% | [5] 28.9% | [6] 42.1% | [7] 31.7% | [8] 18% | [10] 25.1% | [12] 38.3% | [13] 56.8% | [15] 28.5% | [18] 11%

c1ccc(-c2cccc(-c3ccccn3)n2)nc1
inactive: [1] 17.8% | [4] 44.1% | [5] 26.2% | [6] 19.9% | [7] 19.5% | [11] 26% | [12] 49% | [13] 27.9% | [14] 14.5% | [15] 31.2% | [20] 33%
active: [2] 4.95% | [3] 3.68% | [8] 5.87% | [9] -4.86% | [19] -17.8% | [16] -50.8% | [17] 3.51% | [18] -0.708%

COc1cc(/C=C/C(=O)CC(=O)/C=C/c2ccc(O)c(OC)c2)ccc1O
active: [19] 7.15% | [11] -20.3% | [12] 7.11% | [18] 8.79%
inactive: [1] 40.6% | [2] 12.5% | [3] 60.3% | [4] 82.3% | [5] 20.3% | [6] 44.9% | [7] 102% | [8] 14.8% | [9] 53.6% | [13] 48.2% | [14] 18.5% | [15] 36.8% | [16] 71% | [17] 53.5%

O=C(c1ccccc1)N(CCCl)C(=O)N(CCCl)C(=O)c1ccccc1
inactive: [1] 109% | [2] 95.5% | [3] 95.2% | [4] 82.1% | [5] 104% | [6] 102% | [7] 81.6% | [8] 94.7% | [9] 101% | [19] 101% | [11] 97.4% | [12] 98.8% | [13] 90.5% | [14] 102% | [15] 88.5% | [16] 96.2% | [17] 93.8% | [18] 88.2% | [20] 106%

C[n+]1ccccc1C[n+]1ccccc1
inactive: [1] 114% | [2] 87.8% | [3] 118% | [4] 122% | [5] 115% | [6] 96.8% | [7] 114% | [8] 106% | [9] 112% | [10] 110% | [11] 103% | [12] 101% | [13] 104% | [14] 109% | [15] 91.4% | [16] 105% | [17] 105% | [18] 114% | [20] 98.3%

CCCCCCCCC(C)C(=O)N1CCCC1C(=O)N1C(CC(=O)CC)CC(C)CC1C(=O)NC(C)C(=O)NC(C)(C)C(=O)NC(C)(C)C(=O)NC(C(=O)NC(C)C(=O)NC(C)(C)C(=O)NC(C)(C)C(=O)NC(C)CN(C)CCO)C(C)CC (configuration not stated) (X4-P[X5]A[Aib][Aib]IA[Aib][Aib]-X6; configuration not given here)
active: [1] -84.4% | [2] -52.1% | [4] -94.1% | [5] -56.5% | [6] -15.4% | [7] -26.2% | [8] -77% | [9] -72.1% | [10] -70.8% | [11] -84.2% | [12] -23.8% | [13] 1.03% | [14] -67.3% | [15] -7.35% | [16] -85.3% | [17] -66.1% | [18] -69.5%
inactive: [3] 13.5%
